Measurements as given in PubChem BioAssay.
A number with no mark means an inactive call. For part of these data: Measured potencies and affinities stand elsewhere. The source made the active and inactive calls. Unless noted, no rule for the calls is given here.

Columns and labels:
[1] = antimalarial activity against Dd2 strain (AID 2302;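 active = growth inhibition above 50% at the single 2 µM test dose, taken to imply half-maximal potency below 2 µM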;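 also: 0% = DMSO untreated growth and 100% = chloroquine plus artemisinin killed control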); details: P. falciparum Dd2 in RBCs, LDH growth readout, 72 h; at 2 µM; hits give high values
[2] = HepG2 cytotoxicity, primary screen, cytotoxicity control for P. falciparum antimalarial project, cell-based, ATP luminescence (AID 2303;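 active = inhibition above 50%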;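 also: 0% = DMSO wells and 100% = digitonin-killed cells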); details: HepG2 viability, 24-48 h, at 10 µM, hits give high values
[3] = biological target: L-lactate dehydrogenase (Plasmodium falciparum (isolate CDC / Honduras)) (UniProt Q27743); test: PfLDH activity inhibition – cell lysate, 3D7 strain, counter-screen for P. falciparum growth inhibition project (AID 2304);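 also: 0% = vehicle and 100% = reference inhibitor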; details: P. falciparum 3D7 crude extract, LDH APAD/NBT absorbance; at 2 µM; hits give high values
[4] = inhibition of 3D7 malaria parasite growth – strain 3D7 (AID 2306);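 also: 0% = DMSO wells and 100% = chloroquine plus artemisinin control wells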; details: P. falciparum 3D7 erythrocytic growth, LDH absorbance, 72 h; at 2 µM; hits give high values
[5] = biological target: Calcium-dependent protein kinase 1 (Plasmodium falciparum (isolate 3D7)) (UniProt P62344); test: PfCDPK1 kinase inhibitors, biochemical, TCAMS library (AID 1159585; cut-off not given, nearly all actives have IC50 up to about 0.98 µM;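 also: inhibitors leave more ATP so luminescence rises with inhibition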); details: recombinant PfCDPK1, Kinase-Glo ATP depletion luminescence
[6] = biological target: Plasmodium falciparum protein kinase 6 (PK6, PF3D7_1337100) (UniProt Q8IDW1); test: PfPK6 kinase inhibitors, biochemical, TCAMS library (AID 1159586); details: recombinant PfPK6, Kinase-Glo ATP depletion luminescence
[7] = biological target: Protein kinase 7 (PK7), Plasmodium falciparum 3D7 (PF3D7_0213400) (UniProt Q7YTF7); test: inhibition of Plasmodium PK7 catalytic activity – biochemical, TCAMS antimalarial set, Kinase-Glo luminescence (AID 1159587); details: recombinant PfPK7, Kinase-Glo ATP depletion luminescence
[8] = biological target: Calcium-dependent protein kinase 4 (Plasmodium falciparum (isolate 3D7)) (UniProt Q8IBS5); test: PfCDPK4 kinase inhibitors, biochemical, TCAMS library (AID 1159588; cut-off not given, nearly all actives have IC50 up to about 0.91 µM); details: recombinant PfCDPK4, Kinase-Glo ATP depletion luminescence
Chain of Calcium-dependent protein kinase 4 (Plasmodium falciparum (isolate 3D7)) (Q8IBS5 whole entry, looked up): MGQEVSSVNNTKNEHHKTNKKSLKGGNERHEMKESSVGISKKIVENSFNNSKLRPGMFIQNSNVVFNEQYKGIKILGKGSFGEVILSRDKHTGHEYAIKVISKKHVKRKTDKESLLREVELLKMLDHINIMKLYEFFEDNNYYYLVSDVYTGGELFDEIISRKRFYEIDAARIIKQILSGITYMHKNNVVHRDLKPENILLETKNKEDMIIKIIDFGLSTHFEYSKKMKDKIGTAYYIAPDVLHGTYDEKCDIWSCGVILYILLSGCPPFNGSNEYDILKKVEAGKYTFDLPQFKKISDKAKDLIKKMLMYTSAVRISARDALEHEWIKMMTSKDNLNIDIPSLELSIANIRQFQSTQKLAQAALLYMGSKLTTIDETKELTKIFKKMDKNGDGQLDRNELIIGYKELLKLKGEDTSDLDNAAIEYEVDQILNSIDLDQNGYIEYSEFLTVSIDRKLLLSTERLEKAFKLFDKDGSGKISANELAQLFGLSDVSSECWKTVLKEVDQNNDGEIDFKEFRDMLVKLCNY

Chain of Protein kinase 7 (PK7), Plasmodium falciparum 3D7 (PF3D7_0213400) (Q7YTF7 1-343): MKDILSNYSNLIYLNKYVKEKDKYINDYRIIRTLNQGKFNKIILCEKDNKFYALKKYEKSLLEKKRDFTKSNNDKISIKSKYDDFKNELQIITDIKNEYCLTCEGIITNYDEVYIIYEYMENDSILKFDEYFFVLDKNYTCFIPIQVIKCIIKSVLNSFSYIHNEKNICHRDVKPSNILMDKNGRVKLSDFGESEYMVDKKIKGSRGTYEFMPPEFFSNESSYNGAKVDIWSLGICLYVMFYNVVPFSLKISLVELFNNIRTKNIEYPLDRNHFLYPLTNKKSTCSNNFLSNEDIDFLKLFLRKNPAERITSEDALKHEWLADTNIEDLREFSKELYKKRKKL
Chain of Plasmodium falciparum protein kinase 6 (PK6, PF3D7_1337100) (Q8IDW1 1-305): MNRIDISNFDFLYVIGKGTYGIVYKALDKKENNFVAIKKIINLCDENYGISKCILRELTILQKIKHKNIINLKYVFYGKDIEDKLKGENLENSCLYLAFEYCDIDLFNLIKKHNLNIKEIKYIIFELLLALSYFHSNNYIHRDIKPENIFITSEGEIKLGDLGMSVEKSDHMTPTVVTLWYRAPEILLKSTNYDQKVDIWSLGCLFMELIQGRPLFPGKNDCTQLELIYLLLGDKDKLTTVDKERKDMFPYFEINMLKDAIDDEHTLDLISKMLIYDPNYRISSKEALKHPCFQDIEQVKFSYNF
Chain of Calcium-dependent protein kinase 1 (Plasmodium falciparum (isolate 3D7)) (P62344 whole entry, looked up): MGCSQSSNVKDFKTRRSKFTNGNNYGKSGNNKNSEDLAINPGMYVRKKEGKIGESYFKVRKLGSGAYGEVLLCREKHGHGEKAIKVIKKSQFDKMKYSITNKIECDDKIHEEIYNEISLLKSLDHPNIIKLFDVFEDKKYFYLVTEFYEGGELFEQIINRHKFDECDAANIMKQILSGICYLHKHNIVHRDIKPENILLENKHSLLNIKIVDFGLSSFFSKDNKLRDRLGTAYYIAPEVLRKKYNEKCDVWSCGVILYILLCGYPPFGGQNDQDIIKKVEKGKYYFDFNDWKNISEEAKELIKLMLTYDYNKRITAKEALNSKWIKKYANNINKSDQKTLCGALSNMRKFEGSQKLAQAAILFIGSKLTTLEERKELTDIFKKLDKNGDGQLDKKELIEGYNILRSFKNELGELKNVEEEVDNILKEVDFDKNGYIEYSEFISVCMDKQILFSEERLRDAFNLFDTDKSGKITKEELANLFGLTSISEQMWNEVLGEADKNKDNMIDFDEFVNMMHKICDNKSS
Chain of L-lactate dehydrogenase (Plasmodium falciparum (isolate CDC / Honduras)) (Q27743 whole entry, looked up): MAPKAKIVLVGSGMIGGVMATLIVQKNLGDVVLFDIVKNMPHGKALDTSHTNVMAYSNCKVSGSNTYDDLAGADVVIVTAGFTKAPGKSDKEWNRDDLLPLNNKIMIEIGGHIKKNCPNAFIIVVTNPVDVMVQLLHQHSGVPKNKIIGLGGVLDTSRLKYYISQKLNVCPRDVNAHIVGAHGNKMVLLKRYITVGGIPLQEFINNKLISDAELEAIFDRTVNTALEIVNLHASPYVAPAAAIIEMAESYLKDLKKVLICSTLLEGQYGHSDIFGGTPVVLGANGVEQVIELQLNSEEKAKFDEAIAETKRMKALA

SMILES	growth inhibition [1]	inhibition [2]	inhibition [3] [%]	growth inhibition [4]	outcome [5]	outcome [6]	outcome [7]	outcome [8]
CCC(C)c1ccc(NC(=O)Nc2ccnc3ccccc23)cc1 (stereo not drawn)	42%	27%	-2	98% (active)	inactive	inactive	inactive	inactive
CN1CCC(N2CCN(Cc3cccc(-c4ccc(-c5nc6ccc(F)cc6[nH]5)cc4)c3)CC2)CC1	100% (active)	92% (active)	3	100% (active)	inactive	inactive	inactive	inactive
O=C(Nc1cc(F)c(F)c(-c2cccnc2)c1)N1CCc2cc(Cl)c(Cl)cc21	9%	0%	5	94% (active)	inactive	inactive	inactive	inactive
COc1cccc2c(Nc3ccccc3C)nc(Nc3ccccc3C)nc12	36%	9%	4	95% (active)	inactive	inactive	inactive	inactive
Cc1nc2ccc(F)cc2n1C1CCN(C(=O)Cc2ccc(F)c(F)c2)CC1	99% (active)	2%	0	100% (active)	inactive	inactive	inactive	inactive
CC(=O)c1ccc(-c2ccc(C(=O)NCCCCN3CCC(c4ccc5c(c4OCC(N)=O)CCCC5)CC3)cc2)s1	4%	26%	-4	90% (active)	inactive	inactive	inactive	inactive
O=[N+]([O-])c1ccc2nc(Nc3ccc(Cl)c(Cl)c3)c(Nc3ccc(Cl)c(Cl)c3)nc2c1	99% (active)	1%	3	101% (active)	inactive	inactive	inactive	inactive
CC(=O)Nc1nc(-c2ccccc2)[nH]c1C(N)=O	-2%	10%	4	99% (active)	inactive	inactive	inactive	inactive
COc1cccc(OC)c1-c1ccccc1NC(=O)N1CCCc2cc(C)ccc21	84% (active)	51% (active)	5	82% (active)	inactive	inactive	inactive	inactive
CCCCCCN1CCN(Cc2cccc(NC(=O)c3cc4ccccc4s3)c2)CC1	68% (active)	20%	-1	93% (active)	inactive	inactive	inactive	inactive
CC(=O)Nc1ccc(S(=O)(=O)N(Cc2cccc(Oc3ccccc3)c2)C2CCN(C/C=C(\C)CCC=C(C)C)CC2)cc1	99% (active)	22%	0	100% (active)	inactive	inactive	inactive	inactive
O=C(NC1CCN(Cc2ccccc2)CC1)c1cc(C(=O)NC2CCN(Cc3ccccc3)CC2)cc(C(=O)NC2CCN(Cc3ccccc3)CC2)c1	100% (active)	13%	1	100% (active)	inactive	inactive	inactive	inactive
CCC(=O)c1c(C)n(-c2ncnc3c2nc(C)n3-c2ccc(C)cc2C)c2ccccc12	78% (active)	-16%	-2	96% (active)	inactive	inactive	inactive	inactive
CN1CCC(C(=O)Nc2cccc(-c3ccc(-c4nc5ccccc5[nH]4)cc3)c2)CC1	15%	7%	5	82% (active)	inactive	inactive	inactive	inactive
CCOC(=O)C1=C(C)NC2=C(C(=O)C(C(=O)OC)C(C)C2)C1c1cc(Br)c(OCC)c(OC)c1 (stereo not drawn)	99% (active)	8%	0	101% (active)	inactive	inactive	inactive	inactive
CN1CCN(c2ccc3nc(-c4ccc5nc(-c6ccc(O)cc6)[nH]c5c4)[nH]c3c2)CC1	100% (active)	-11%	3	99% (active)	inactive	inactive	inactive	inactive
CC(C)Oc1cccc(-c2ccc(C(=O)NCC3CCCN(Cc4cccc(C(F)(F)F)c4)C3)s2)c1 (stereo not drawn)	28%	10%	-2	91% (active)	inactive	inactive	inactive	inactive
Cc1ccccc1C1CCN(C2CCC(NC(=O)c3cc4cc(Cl)ccc4o3)CC2)CC1 (stereo not drawn)	30%	22%	-2	89% (active)	inactive	inactive	inactive	inactive

SMILES	growth inhibition [1]	inhibition [2]	inhibition [3] [%]	growth inhibition [4]	outcome [5]	outcome [6]	outcome [7]	outcome [8]
CC(=O)Nc1nc(C(=O)Nc2cccc(-c3ccc(-c4nc5c(C)cccc5[nH]4)s3)c2)cs1	67% (active)	14%	-2	101% (active)	inactive	inactive	inactive	inactive
CCC(CO)NCC(O)Cn1c2ccc(Cl)cc2c2cc(Cl)ccc21 (stereo not drawn)	88% (active)	11%	-2	96% (active)	inactive	inactive	inactive	inactive
CCc1cn2c3c(cc(C(=O)N[C@@H](Cc4ccccc4)[C@H](O)CNC(C)(C)c4cccc(OC)c4)cc13)N(C)S(=O)(=O)C2	99% (active)	27%	-5	98% (active)	inactive	inactive	inactive	inactive
O=C(Nc1ccc(-c2ccc(-c3nc4ccc(C(F)(F)F)cc4[nH]3)cc2)cc1)Nc1ccc(F)c(F)c1F	100% (active)	39%	3	99% (active)	inactive	inactive	inactive	inactive
O=C(NCc1ccccc1)Nc1cccc(-c2cccc(-c3nc4ccc(C(F)(F)F)cc4[nH]3)c2)c1	30%	56% (active)	0	95% (active)	inactive	inactive	inactive	inactive
COC(=O)c1ccccc1N1CCN(CCCCNC(=O)c2ccc(NC(=O)c3cc(Cl)cc(Cl)c3)cc2)CC1	42%	20%	0	100% (active)	inactive	inactive	inactive	inactive
CN(CCCNCc1cccc2ccccc12)CCCNCc1cccc2ccccc12	94% (active)	93% (active)	-3	100% (active)	inactive	inactive	inactive	inactive
COc1cc(C)nc2ccc(NC(=O)Nc3ccccc3[N+](=O)[O-])cc12	58% (active)	6%	-1	101% (active)	inactive	inactive	inactive	inactive
COCCCNc1sc(S(=O)(=O)c2ccccc2)nc1S(=O)(=O)c1ccc(Cl)cc1	87% (active)	-7%	4	95% (active)	inactive	inactive	inactive	inactive
Cc1cc(N2CCCC2)nc(Nc2ccc(NC(=O)C(C)C)cc2)n1	36%	40%	2	97% (active)	inactive	inactive	inactive	inactive
COc1cc2c(cc1N(C(C)C)S(=O)(=O)c1sc3ccc(Cl)cc3c1C)CCNCC2	70% (active)	98% (active)	-3	91% (active)	inactive	inactive	inactive	inactive
CNC(=O)c1cc(S(=O)(=O)Nc2ccc(OC)cc2)cs1	48%	11%	-6	95% (active)	inactive	inactive	inactive	inactive
CCN(CC)CCOc1cc2c(cc1Br)-c1cc(Br)c(OCCN(CC)CC)cc1C2=NO	98% (active)	99% (active)	-3	100% (active)	inactive	inactive	inactive	inactive
Cc1ccc(C(=O)Nc2ccc(Nc3ccnc4cc(-c5ccncc5)ccc34)cc2O)cc1	100% (active)	14%	1	97% (active)	inactive	inactive	inactive	inactive
C=CCOC(=O)N1CCC(CNCc2ccc(-c3ccc(-c4nc5ccccc5[nH]4)s3)cc2)C1 (stereo not drawn)	76% (active)	29%	-2	101% (active)	inactive	inactive	inactive	inactive
Cn1nc(-c2cccc(CN[C@@H]3CCc4ccc(O)cc43)c2)c2cnc(NC3CCCC3)nc21	76% (active)	6%	-2	100% (active)	inactive	inactive	inactive	inactive
Clc1ccccc1CNc1noc(-c2sccc2Br)n1	93% (active)	0%	-7	97% (active)	inactive	inactive	inactive	inactive
CCOc1cc2ncnc(Nc3cc(Cl)c(Cl)c(Cl)c3)c2cc1OCC	98% (active)	11%	-3	102% (active)	inactive	inactive	inactive	inactive
